rRNA inh HTS: inhibits bacterial ribosomal RNA function over humanized ribosomes; E. coli WT GFP vs humanized-ribosome RFP mutants, fluorescence, 24 h; stronger effect = lower value; DMSO median 0, no signal -100; AID 720706; GFP signal change (wild-type ribosome), % (concentration not given with the values); 350,000 tested, 1.6% active;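 active = significant combined selectivity score with lowered wild-type GFP, culture density cut under 30%, mutant RFP and density less affected; inactive = any of these conditions unmet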
INS-1E GSIS act: primary screen for activators of insulin secretion dependent on glucose, INS-1E cells, GLuc reporter luminescence. INS-1E GLuc reporter insulin secretion, 2-3 h. activation, % at 16.6 µM. 370,000 tested, 0.61% active;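 active = lowest replicate activation of at least 40%, so every replicate reaches that level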
ERAP1 HTS inh: ERAP1 (human) enzyme inhibition | Q9NZ08 | recombinant ERAP1, Leu-AMC fluorescence, 60 min | inhibition, % at 10.7 µM | 340,000 tested, 0.15% active | AID 652197;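 active = mean replicate inhibition of at least 30%, or all replicates individually reaching that 30% level; inactive = mean below 30% and not every replicate reaching it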
PGC1a acetyl inh: lowers PGC1a acetylation signal in U2OS cells; AlphaScreen anti-acetyl-lysine; with virally co-expressed GCN5 acetyltransferase; inhibition, % at 15.6 µM; AID 651687; 350,000 tested, 0.17% active;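 active = every replicate shows inhibition of at least 40%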
DENV2 CPE: inhibitors of DENV2 cytopathic effect | DENV2-infected cells, cytopathic effect rescue, plate reader | CPE inhibition, % at 9.99 µM | 350,000 tested, 1.7% active | AID 651640; in the data active = CPE inhibition above about 20%, passing the limit was not always enough; tested in BHK-21 cells
CaV13 FRET inh: Primary screen for inhibitors of IQ motif and Ca2+-dependent inactivation inhibitor domain binding in CACNA1D, Förster resonance energy transfer in living cells, …; HEK cells, CFP/YFP FRET ICDI-IQ, plate reader, 10 min; percent FRET-ratio fall versus neutral wells; inhibition, % at 12.3 µM; 340,000 tested, 0.098% active;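 active = mean replicate inhibition of at least 30% and at least 1% of replicates passing that level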
Of the large screens only hits and unclear results are named; the others gave an inactive call. An excerpt weighted towards active compounds, which were near 3.2% of everything screened.

O=C(Nn1c(COc2ccccc2)nc2ccccc2c1=O)C(Cl)(Cl)Cl	rRNA inh HTS -15.3 (no result: PGC1a acetyl inh)
COc1cccc(NC(=O)N[C@@H]2C=C[C@H](CC(=O)N3CCOCC3)O[C@H]2CO)c1	none (no result: CaV13 FRET inh)
O=C1COc2ccc(S(=O)(=O)N3CCc4ccccc43)cc2N1	none
CCOc1ccc(CCNC(=O)COC(=O)c2nccnc2N)cc1OCC	INS-1E GSIS act 51.3
CCSc1nnc(CSc2ncccn2)n1C	none (no result: PGC1a acetyl inh)
Cc1ccc2c(c1)OC(=O)CC2c1ccccc1 (stereo not given)	none (no result: rRNA inh HTS, INS-1E GSIS act, ERAP1 HTS inh, DENV2 CPE, CaV13 FRET inh)
COc1ccccc1NC(=O)N[C@@H]1CC[C@@H](CCNS(=O)(=O)c2ccc(Cl)cc2)O[C@H]1CO	DENV2 CPE 20 (no result: CaV13 FRET inh)
COc1ccc(NC(=O)N(C)C[C@@H]2Oc3ncc(C#Cc4ccc(F)cc4)cc3C(=O)N([C@H](C)CO)C[C@@H]2C)cc1	DENV2 CPE 63 (no result: CaV13 FRET inh)
COc1cccc(NC(=O)COC(=O)c2sccc2C)c1	rRNA inh HTS -21
COc1ccc(S(=O)(=O)N2CCC3(CC2)CN(Cc2ccccc2OC)[C@@H](CO)c2[nH]c4cc(OC)ccc4c23)cc1	none (no result: PGC1a acetyl inh, CaV13 FRET inh)
C[C@H]1CCCCO[C@@H](CN(C)C(=O)c2ccccc2)[C@@H](C)CN([C@@H](C)CO)C(=O)c2cc(NC(=O)C3CCCCC3)ccc2O1	none (no result: CaV13 FRET inh)
COc1cc(/C=C(\NC(C)=O)C(=O)Nc2ccc(NC(C)=O)cc2)ccc1OC(C)=O	none (no result: rRNA inh HTS, ERAP1 HTS inh, PGC1a acetyl inh, DENV2 CPE)
COc1ccc2c(c1)CCc1c(C(=O)Nc3cc(C)n(Cc4ccc(Cl)cc4)n3)noc1-2	INS-1E GSIS act 47.1 (no result: rRNA inh HTS, ERAP1 HTS inh, DENV2 CPE)
COc1cc(-c2nc3n(n2)C(c2ccc(F)cc2)C2=C(CCCC2=O)N3)cc(OC)c1OC (stereo not given)	rRNA inh HTS -27 (no result: DENV2 CPE)
Cc1cc(OCC(=O)NNC(=O)c2cnccn2)cc(C)c1Cl	PGC1a acetyl inh 85 (no result: CaV13 FRET inh)
CCCC(=O)Nc1ccc2c(c1)OC[C@@H](C)N(Cc1ccccn1)C[C@@H](C)[C@@H](OC)CN(C)C2=O	none (no result: CaV13 FRET inh)
Nc1[nH]c(C(=O)c2ccc(Br)cc2)c(-c2ccncc2)c1C(=O)NCCc1c[nH]c2ccccc12	DENV2 CPE 20.2 (no result: rRNA inh HTS, PGC1a acetyl inh)
CN(C(=O)CS(=O)(=O)c1cn(CC(=O)N2CCCCC2)c2ccccc12)c1ccccc1	DENV2 CPE 63.6 (no result: rRNA inh HTS, INS-1E GSIS act, PGC1a acetyl inh)
Cc1c(C#N)c(O)n(CCO)c(=O)c1N=Nc1ccc(S(N)(=O)=O)cc1	DENV2 CPE 45 (no result: PGC1a acetyl inh)
C#CC(=O)N(c1cccc(OC)c1)C(C(=O)NC1CCCC1)c1cccs1 (stereo not given)	INS-1E GSIS act 146, PGC1a acetyl inh 93
COc1cccc(C(=O)Nc2cccc(-c3nc4ncccc4o3)c2C)c1	none (no result: rRNA inh HTS, INS-1E GSIS act, ERAP1 HTS inh, DENV2 CPE)
O=C(C1CCN(c2nnc(-n3cccc3)s2)CC1)N1CCCCC1	none
Cn1cnc(S(=O)(=O)N2CC[C@@H]3[C@H](CO)Nc4ccc(C#Cc5ccc(F)cc5)cc4[C@@H]32)c1	DENV2 CPE 27.3 (no result: CaV13 FRET inh)
COc1ccc(OC)c(-c2csc(NC(=O)C3c4ccccc4Oc4ccccc43)n2)c1	none (no result: rRNA inh HTS, ERAP1 HTS inh, PGC1a acetyl inh, DENV2 CPE)
C[C@H](CO)N1C[C@H](C)[C@H](CN(C)Cc2ccncc2)Oc2ccc(NC(=O)Nc3ccc(C(F)(F)F)cc3)cc2C1=O	none (no result: CaV13 FRET inh)
C/C(=N\Nc1nc2ccccc2[nH]1)c1ccc(N2CCOCC2)cc1	rRNA inh HTS -48
CC(=O)N1[C@H](CN(CC(C)C)C(=O)c2ccccn2)[C@H](c2ccccc2)[C@@H]1CO	none (no result: ERAP1 HTS inh, PGC1a acetyl inh, DENV2 CPE, CaV13 FRET inh)
C=CCNC(=S)NC(=O)c1csc([N+](=O)[O-])c1	none (no result: INS-1E GSIS act, ERAP1 HTS inh, PGC1a acetyl inh)
CO[C@H]1CN(C)C(=O)c2ccc(NC(=O)Nc3cc(F)ccc3F)cc2OC[C@H](C)N(C(=O)c2ccccn2)C[C@H]1C	none (no result: CaV13 FRET inh)
CNC(=S)NNC(=O)CSCc1c(Cl)cccc1Cl	rRNA inh HTS -20.7
